Data published in the supplement of paper PMC8773631.
Counter-ions that a name gives are not always drawn. ± gives the uncertainty stated by the source.

test system: NCC-MFS5-C1; assay: cell viability relative to DMSO control; higher = less growth inhibition; conditions: 10 µM; treatment time: 3 days
Method: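 NCC-MFS5-C1 myxofibrosarcoma cells (1x10^4 per well, 384-well) were treated on day 2 with 10 µM of each drug. On day 5, viability was read by CCK-8 absorbance at 450 nm and normalised to the DMSO control (%), n = 2.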

**Q.** For `CCCCNC(=O)NS(=O)(=O)c1ccc(C)cc1` [Tolbutamide], which cell viability is on record?
**A.** The cell viability was 82.5 ± 3.6%.

**Q.** How did the cell viability turn out when `O=C(c1ccc(OCCN2CCCCC2)cc1)c1c(-c2ccc(O)cc2)sc2cc(O)ccc12` [Raloxifene HCl] was run?
**A.** The cell viability was 85 ± 1%.

**Q.** `CO[C@@]12[C@H](COC(N)=O)C3=C(C(=O)C(C)=C(N)C3=O)N1C[C@@H]1N[C@@H]12` [Mitomycin C] was tested. Which cell viability did it give?
**A.** Its cell viability is 41.7 ± 3.7%.

**Q.** Which cell viability does the source give for `CC(C)(OCc1nn(Cc2ccccc2)c2ccccc12)C(=O)O` [Bindarit] here?
**A.** The cell viability was 85.93 ± 0.83%.

**Q.** With `O=C(CCCCCCC(=O)Nc1ccccc1)NO` [Vorinostat (SAHA, MK0683)] as the compound, how does the cell viability read?
**A.** Its cell viability is 34.5 ± 7.2%.

**Q.** `O=[n+]1c(CBr)c(CBr)n([O-])c2ccccc21` [Conoidin A] was tested. Which cell viability did it give?
**A.** Its cell viability is 86.4 ± 1.1%.

**Q.** `Cc1[nH]c(/C=C2\C(=O)Nc3ccccc32)c(C)c1CCC(=O)O` [Orantinib (TSU-68, SU6668)] was tested. Which cell viability did it give?
**A.** Its cell viability is 80.2 ± 1.5%.

**Q.** With `CCCCC1C(=O)N(c2ccccc2)N(c2ccccc2)C1=O` [Phenylbutazone] as the compound, how does the cell viability read?
**A.** The cell viability was 72.5 ± 5.7%.

**Q.** Which cell viability does the source give for `COc1cccc2c1C(=O)c1c(O)c3c(c(O)c1C2=O)C[C@@](O)(C(C)=O)C[C@@H]3O[C@H]1C[C@H](N)[C@H](O)[C@H](C)O1` [Daunorubicin HCl] here?
**A.** The cell viability was 14.4 ± 6.7%.

**Q.** With `C/C=C1\NC(=O)[C@H]2CSSCC/C=C/[C@H](CC(=O)N[C@H](C(C)C)C(=O)N2)OC(=O)[C@H](C(C)C)NC1=O` [Romidepsin (FK228, Depsipeptide)] as the compound, how does the cell viability read?
**A.** The cell viability was -1.35 ± 0.8%.

**Q.** Which cell viability does the source give for `CC[C@@]1(O)C(=O)OCc2c1cc1n(c2=O)Cc2cc3c(CN(C)C)c(O)ccc3nc2-1` [Topotecan HCl] here?
**A.** Its cell viability is 33.3 ± 5.3%.

**Q.** `C/C(=C\c1csc(C)n1)[C@@H]1C[C@@H]2O[C@]2(C)CCC[C@H](C)[C@H](O)[C@@H](C)C(=O)C(C)(C)[C@@H](O)CC(=O)N1` was tested. Which cell viability did it give?
**A.** Its cell viability is 51.24 ± 0.45%.

**Q.** How did the cell viability turn out when `O=P(O)(O)C(O)(Cn1ccnc1)P(=O)(O)O` [Zoledronic Acid] was run?
**A.** Its cell viability is 84.5 ± 7.6%.

**Q.** For `Nc1[nH]cnc2ncnc1-2` [Adenine HCl], which cell viability is on record?
**A.** Its cell viability is 98.1 ± 6.5%.

**Q.** Which cell viability does the source give for `CCOc1cc(C(C)(C)C)ccc1C1=N[C@@](C)(c2ccc(Cl)cc2)[C@@](C)(c2ccc(Cl)cc2)N1C(=O)N1CCN(CCCS(C)(=O)=O)CC1` here?
**A.** The cell viability was 96 ± 5.5%.

**Q.** Which cell viability does the source give for `CC[C@]1(O)C[C@H]2CN(CCc3c([nH]c4ccccc34)[C@@](C(=O)OC)(c3cc4c(cc3OC)N(C=O)[C@H]3[C@@](O)(C(=O)OC)[C@H](OC(C)=O)[C@]5(CC)C=CCN6CC[C@]43[C@@H]65)C2)C1` [Vincristine] here?
**A.** The cell viability was 29.8 ± 4.2%.

**Q.** How did the cell viability turn out when `COC(=O)N[C@H](C(=O)N[C@@H](Cc1ccccc1)[C@@H](O)CN(Cc1ccc(-c2ccccn2)cc1)NC(=O)[C@@H](NC(=O)OC)C(C)(C)C)C(C)(C)C` [Atazanavir Sulfate] was run?
**A.** Its cell viability is 67.8 ± 13%.

**Q.** With `O=C(O)CCCN1CCC(O[C@@H](c2ccc(Cl)cc2)c2ccccn2)CC1` [Bepotastine Besilate] as the compound, how does the cell viability read?
**A.** The cell viability was 78.7 ± 2.6%.

**Q.** For `Nc1ccn([C@@H]2O[C@H](CO)[C@@H](O)C2(F)F)c(=O)n1` [Gemcitabine], which cell viability is on record?
**A.** Its cell viability is 91 ± 2.9%.

**Q.** How did the cell viability turn out when `Cc1ccc(-c2cc(C(F)(F)F)nn2-c2ccc(S(N)(=O)=O)cc2)cc1` [Celecoxib] was run?
**A.** The cell viability was 72.1 ± 10%.

**Q.** `Clc1ccc(Nc2nnc(Cc3ccncc3)c3ccccc23)cc1` [Vatalanib (PTK787) 2HCl] was tested. Which cell viability did it give?
**A.** The cell viability was 59.1 ± 0.89%.

**Q.** Which cell viability does the source give for `C=CC(=O)Nc1cccc(Nc2nc(Nc3ccc(N4CCN(C(C)=O)CC4)cc3OC)ncc2C(F)(F)F)c1` [Rociletinib (CO-1686, AVL-301)] here?
**A.** Its cell viability is 54.97 ± 0.41%.

**Q.** How did the cell viability turn out when `Cc1ccc(NC(=O)c2ccc(CN3CCN(C)CC3)cc2)cc1Nc1nccc(-c2cccnc2)n1` [Imatinib (STI571)] was run?
**A.** Its cell viability is 72.9 ± 3.3%.

**Q.** `CS(=O)(=O)OCCCCOS(C)(=O)=O` [Busulfan] was tested. Which cell viability did it give?
**A.** The cell viability was 83.3%.

**Q.** How did the cell viability turn out when `N#CC[C@H](C1CCCC1)n1cc(-c2ncnc3[nH]ccc23)cn1` was run?
**A.** Its cell viability is 66.2 ± 4.7%.

**Q.** How did the cell viability turn out when `CCc1c2c(nc3ccc(OC(=O)N4CCC(N5CCCCC5)CC4)cc13)-c1cc3c(c(=O)n1C2)COC(=O)[C@]3(O)CC` [Irinotecan HCl Trihydrate] was run?
**A.** Its cell viability is 64.1 ± 2.3%.

**Q.** How did the cell viability turn out when `N=C(N)NC(=N)N1CCOCC1` [Moroxydine HCl] was run?
**A.** Its cell viability is 91.2 ± 3.7%.

**Q.** `Cc1ccc(NC(=O)c2ccc(CN3CCN(C)CC3)cc2)cc1Nc1nccc(-c2cccnc2)n1` [Imatinib Mesylate (STI571)] was tested. Which cell viability did it give?
**A.** The cell viability was 69.6 ± 1.4%.

**Q.** For `C#CCC(Cc1cnc2nc(N)nc(N)c2n1)c1ccc(C(=O)N[C@@H](CCC(=O)O)C(=O)O)cc1` (stereo partly specified) [Pralatrexate], which cell viability is on record?
**A.** The cell viability was 85 ± 4.1%.

**Q.** For `CC(C)C(=O)Nc1ccc([N+](=O)[O-])c(C(F)(F)F)c1` [Flutamide], which cell viability is on record?
**A.** Its cell viability is 78.3 ± 6%.

**Q.** How did the cell viability turn out when `COC(=O)c1ccc2c(C(=Nc3ccc(N(C)C(=O)CN4CCN(C)CC4)cc3)c3ccccc3)c(O)[nH]c2c1` [Nintedanib (BIBF 1120)] was run?
**A.** Its cell viability is 39.1 ± 0.64%.

**Q.** For `CN1CCN(CCOc2cc(OC3CCOCC3)c3c(Nc4c(Cl)ccc5c4OCO5)ncnc3c2)CC1` [Saracatinib (AZD0530)], which cell viability is on record?
**A.** The cell viability was 62.8 ± 3.8%.

**Q.** For `C=CC(=O)N1CCC[C@@H](n2nc(-c3ccc(Oc4ccccc4)cc3)c3c(N)ncnc32)C1`, which cell viability is on record?
**A.** Its cell viability is 79.2 ± 0.35%.

**Q.** Which cell viability does the source give for `O=C(c1cc(Cc2n[nH]c(=O)c3ccccc23)ccc1F)N1CCN(C(=O)C2CC2)CC1` here?
**A.** The cell viability was 78 ± 9.1%.

**Q.** `O=C(O)C(=O)O.[NH-][C@@H]1CCCC[C@H]1[NH-].[Pt+2]` [Oxaliplatin] was tested. Which cell viability did it give?
**A.** The cell viability was 72.7 ± 2.5%.

**Q.** For `C#Cc1cccc(Nc2ncnc3cc(OCCOC)c(OCCO)cc23)c1`, which cell viability is on record?
**A.** The cell viability was 92.2 ± 1.8%.
